Results as given in publication PMC7826789 (International Journal of Molecular Sciences, 2021).

How the values were obtained:
Conditions in all cases: Compound Concentration (nM):1000
[1] = test system: TBK1
[2] = test system: TEC
[3] = test system: TESK1
[4] = test system: TGFBR1
[5] = test system: TGFBR2
[6] = test system: TIE1
[7] = test system: T1, TIE2
T1 construct: gene TEK

[8] = test system: TLK1
[9] = test system: TLK2
[10] = test system: TNIK
[11] = test system: TNK1
[12] = test system: TNK2
[13] = test system: TNNI3K
[14] = test system: T2, TRKA
T2 construct: gene NTRK1

[15] = test system: T3, TRKB
T3 construct: gene NTRK2

[16] = test system: T4, TRKC
T4 construct: gene NTRK3

[17] = test system: TRPM6
[18] = test system: TSSK1B
[19] = test system: TSSK3
[20] = test system: TTK
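Further: KINOMEscan scanMAX binding as percent activity remaining versus control; lower means stronger binding.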

Row | Compound | Percent Control [1] | Percent Control [2] | Percent Control [3] | Percent Control [4] | Percent Control [5] | Percent Control [6] | Percent Control [7] | Percent Control [8] | Percent Control [9] | Percent Control [10] | Percent Control [11] | Percent Control [12] | Percent Control [13] | Percent Control [14] | Percent Control [15] | Percent Control [16] | Percent Control [17] | Percent Control [18] | Percent Control [19] | Percent Control [20]
1 | CC(C)COC(=O)c1ccc2c(c1)/C(=C/Nc1ccc(S(N)(=O)=O)cc1)C(=O)N2 [GW416981X] | 17% | 100% | 100% | 100% | 42% | 100% | 100% | 100% | 95% | 58% | 100% | 100% | 100% | 23% | 55% | 59% | 100% | 100% | 100% | 6.3%
2 | Nc1ncnc2occ(-c3ccc(NC(=O)Nc4cc(C(F)(F)F)ccc4F)cc3)c12 [GW770249X] | 100% | 100% | 100% | 100% | 100% | 2.6% | 3.8% | 100% | 100% | 59% | 85% | 100% | 40% | 3% | 1.6% | 0.1% | 100% | 100% | 84% | 61%
3 | Cl.O=C(Nc1ccc(Oc2ccc3[nH]c(NC(=O)c4ccco4)nc3c2)cc1)Nc1cc(C(F)(F)F)ccc1F [GW683134A] | 100% | 100% | 71% | 91% | 89% | 1.1% | 1.9% | 100% | 77% | 100% | 36% | 100% | 53% | 5% | 6% | 3% | 100% | 100% | 100% | 85%
4 | NS(=O)(=O)c1ccc(N/N=C2\C(=O)Nc3ccc(-c4cnco4)cc32)cc1 [GW276655] | 63% | 100% | 77% | 100% | 100% | 73% | 100% | 96% | 66% | 26% | 52% | 66% | 100% | 15% | 39% | 38% | 89% | 100% | 100% | 20%
5 | CN(C)c1cc2c(Nc3ccc4c(cnn4Cc4ccccc4)c3)ncnc2cn1 [GW282974X] | 55% | 84% | 87% | 100% | 100% | 100% | 100% | 78% | 80% | 100% | 93% | 84% | 100% | 65% | 92% | 93% | 92% | 100% | 99% | 87%
6 | COc1cc(/C=N/Nc2ncnc3[nH]ncc23)ccc1O [GW578748X] | 50% | 100% | 94% | 100% | 87% | 100% | 100% | 86% | 76% | 94% | 100% | 100% | 100% | 42% | 70% | 88% | 95% | 100% | 100% | 68%
7 | CC1=C(C(=O)Nc2ccc3[nH]ncc3c2)C(c2ccc3ccccc3c2)CC(=O)N1 (centres unmarked) [GSK270822A] | 81% | 90% | 99% | 85% | 100% | 80% | 96% | 89% | 100% | 85% | 68% | 62% | 100% | 66% | 73% | 63% | 82% | 97% | 43% | 92%
8 | COc1ccc2c(-c3ccnc(Nc4cccc(OC(F)(F)F)c4)n3)cnn2n1 [GW810372X] | 80% | 100% | 70% | 100% | 52% | 100% | 100% | 100% | 84% | 100% | 100% | 100% | 100% | 55% | 92% | 91% | 92% | 100% | 86% | 94%
9 | COc1cccc(-c2c[nH]c3c(N/N=C/c4ccncc4)ncnc23)c1 [GW814408X] | 71% | 90% | 97% | 55% | 100% | 96% | 100% | 84% | 100% | 51% | 100% | 100% | 31% | 64% | 100% | 100% | 97% | 98% | 98% | 79%
10 | CCn1c(-c2nonc2N)nc2c(C#CC(C)(C)O)nc(OCCNC)cc21.Cl [GSK949675] | 95% | 100% | 100% | 100% | 100% | 100% | 96% | 100% | 100% | 100% | 100% | 100% | 100% | 100% | 100% | 100% | 100% | 90% | 14% | 91%
